Data: PubChem BioAssay (Tox21)
The source made the active and inactive calls. Calls come from the whole dose curve; as a rule, active = well fitted curve in the direction sought with a large enough effect in the repeat runs; inconclusive = weak or mixed curves; inactive = flat fitted curve, though single readings scatter.

Experiment: qHTS assay to test for compound auto fluorescence at 535 nm (green) in HEK293 cells (AID 720680)
Settings: green autofluorescence 485/535 nm; series mostly up to 91.3 µM; fluorescence, % of fluorescein: at the top concentration
Excerpt: U.S. Tox21 Program National Center for Advancing Translational Sciences [NCATS] NIH Chemical Genomics Center [NCGC] U.S. Environmental Protection Agency [EPA] National Institutes of Environmental Health Sciences [NIEHS] National Toxicology Program [NTP] U.S. Food and Drug Administration [FDA] Tox21 Assay Overview: Compound auto fluorescence often interferes with screening of the compound library against various biological targets and signaling pathways. Some of these compounds may have fluorophoric properties. Such properties may interfere with the assay outputs resulting in false positives and/or negatives. To decrease such complications and ensure the compound activities are relevant in terms of biological response, the Tox21 10K compound library was screened for auto fluorescence. From the fluorophores used as reporter signals in our screening assays, the auto fluorescence equivalencies of compounds against three fluorophores have been evaluated: Triamterene, Fluorescein and Rose Bengal sodium for blue, green and red fluorescence, respectively. The fluorescence intensities were measured using Excitation/Emission wavelengths at 405/460nm, 485/535nm and 540/590nm for blue, green and red labels, respectively. This assay includes the green fluorescence data.
Tox21 Assay Protocol Summary: 2,000 HEK293 cells in 5 uL of culture medium containing 10% dialyzed FBS per well were dispensed into black wall/clear bottom 1536-well plates using a Multidrop Combi Dispenser (Thermo Scientific). The assay plates were incubated for 4-5 hr at 37C to allow cell attachment to the well bottom, followed by the transfer of 23 nL compound or DMSO vehicle by a pintool work station (Kalypsys, San Diego, CA). After the assay plates were incubated overnight at 37C and 5% CO2, fluorescence intensities in the assay plates were measured by an Envision (PerkinElmer, Shelton, CT) plate reader using three labels for measuring blue, green and red fluorescence at […] 460, 535 and 590nm respectively.
% is set by controls: 0 for no effect and ±100 for the full control effect.

**Q.** Which outcome does the source give for O=[N+]([O-])c1ccc(F)c([N+](=O)[O-])c1 here?
**A.** inactive

**Q.** Which “fluorescence, % of fluorescein” value does the source give for O=C(O)C(F)(F)C(F)(F)C(F)(F)C(F)(F)C(F)(F)C(F)(F)C(F)(F)C(F)(F)C(F)(F)F here?
**A.** 0.0605% (inactive)

**Q.** Which “fluorescence, % of fluorescein” value does the source give for Cc1ccc2ccccc2c1 here?
**A.** -0.0249% (inactive)

**Q.** With ClC=C(Cl)Cl as the compound, how does the outcome read?
**A.** inactive

**Q.** Which “fluorescence, % of fluorescein” value does the source give for CCOC(=O)[C@]1(c2ccccc2)Oc2ccccc2[C@@H]1N here?
**A.** 0.0809% (inactive)

**Q.** Which “fluorescence, % of fluorescein” value does the source give for Nc1ccc([N+](=O)[O-])cc1[N+](=O)[O-] here?
**A.** 0.087% (inactive)

**Q.** Which “fluorescence, % of fluorescein” value does the source give for NCC(CC(=O)O)c1ccc(Cl)cc1 (stereo not given) here?
**A.** 0.0349% [at 46 µM] (inactive)

**Q.** For C=CCN1CC[C@]23c4c5ccc(O)c4O[C@H]2C(=O)CC[C@@]3(O)[C@H]1C5, which outcome is on record?
**A.** inactive

**Q.** For O=C=Nc1ccc(Cl)cc1, which “fluorescence, % of fluorescein” value is on record?
**A.** 0.0147% (inactive)

**Q.** For CC(O)(CS(=O)(=O)c1ccc(F)cc1)C(=O)Nc1ccc(C#N)c(C(F)(F)F)c1 (stereo not given), which outcome is on record?
**A.** inactive

**Q.** Which “fluorescence, % of fluorescein” value does the source give for CCCN(CCC)c1c([N+](=O)[O-])cc(S(C)(=O)=O)cc1[N+](=O)[O-] here?
**A.** -0.0309% (inactive)

**Q.** For c1ccc(CN2CCNCC2)cc1, which “fluorescence, % of fluorescein” value is on record?
**A.** -0.0295% [at 203 µM] (inactive)

**Q.** With COC(=O)c1cncn1C(C)c1ccccc1 (stereo not given) as the compound, how does the “fluorescence, % of fluorescein” value read?
**A.** -0.325% [at 46 µM] (inactive)

**Q.** With CCOC(=O)CBr as the compound, how does the “fluorescence, % of fluorescein” value read?
**A.** 0.117% (inactive)

**Q.** With Nc1ccc(N=Nc2ccc(-c3ccc(N=Nc4c(S(=O)(=O)O)cc5cc(S(=O)(=O)O)c(N=Nc6ccccc6)c(O)c5c4N)cc3)cc2)c(N)c1 as the compound, how does the “fluorescence, % of fluorescein” value read?
**A.** 0.0406% (inactive)

**Q.** For N#CCC#N, which “fluorescence, % of fluorescein” value is on record?
**A.** 0.0457% (inactive)

**Q.** Which “fluorescence, % of fluorescein” value does the source give for CC(C)N(CCC(C(N)=O)(c1ccccc1)c1ccccn1)C(C)C (stereo not given) here?
**A.** -0.0392% [at 46 µM] (inactive)

**Q.** Which outcome does the source give for CC(=O)NC1CCSC1=O (stereo not given) here?
**A.** inactive

**Q.** With CCOP(=O)(OCC)SCCSCC as the compound, how does the “fluorescence, % of fluorescein” value read?
**A.** -0.119% (inactive)

**Q.** Which “fluorescence, % of fluorescein” value does the source give for O=C(C(Cl)(Cl)Cl)C(Cl)(Cl)Cl here?
**A.** 0.0332% [at 95.7 µM] (inactive)

**Q.** Which “fluorescence, % of fluorescein” value does the source give for CN1C[C@H](CNC(=O)OCc2ccccc2)C[C@@H]2c3cccc4c3c(cn4C)C[C@H]21 here?
**A.** 0.764% [at 46 µM] (inactive)

**Q.** For O=C(Nc1ccccc1)Nc1cnns1, which “fluorescence, % of fluorescein” value is on record?
**A.** -0.0606% (inactive)

**Q.** For C=CC(=O)OCC(C)O (stereo not given), which “fluorescence, % of fluorescein” value is on record?
**A.** 0.0416% [at 95.7 µM] (inactive)

**Q.** For Cc1c(F)c(F)c(COC(=O)C2C(/C=C(\Cl)C(F)(F)F)C2(C)C)c(F)c1F (stereo not given), which “fluorescence, % of fluorescein” value is on record?
**A.** 0.0264% (inactive)

**Q.** For c1ccoc1, which “fluorescence, % of fluorescein” value is on record?
**A.** 0.063% (inactive)

**Q.** Which “fluorescence, % of fluorescein” value does the source give for CC(C)(Cl)[N+](=O)[O-] here?
**A.** -0.007% (inactive)

**Q.** With COc1ccc(-c2ccccc2)cc1NNC(=O)OC(C)C as the compound, how does the “fluorescence, % of fluorescein” value read?
**A.** 0.17% [at 95.7 µM] (inactive)

**Q.** Which “fluorescence, % of fluorescein” value does the source give for CC1CC(CC2CCC(N)C(C)C2)CCC1N (stereo not given) here?
**A.** -0.0107% [at 95.7 µM] (inactive)

**Q.** For O=C1C(Cl)C(CCl)CN1c1cccc(C(F)(F)F)c1 (stereo not given), which “fluorescence, % of fluorescein” value is on record?
**A.** -0.0139% (inactive)

**Q.** For CCC(COC(=O)c1cc(OC)c(OC)c(OC)c1)(c1ccccc1)N(C)C (stereo not given), which “fluorescence, % of fluorescein” value is on record?
**A.** 0.09% [at 46 µM] (inactive)

**Q.** With CC1C(=O)C[C@]2(C(C)C)C[C@H]12 (stereo not given in full) as the compound, how does the “fluorescence, % of fluorescein” value read?
**A.** 0.0129% (inactive)

**Q.** Which “fluorescence, % of fluorescein” value does the source give for O=Cc1ccc2c(c1)OCO2 here?
**A.** 0.0048% (inactive)

**Q.** For CCc1ccc(C(=O)NN(C(=O)c2cc(C)cc(C)c2)C(C)(C)C)cc1, which “fluorescence, % of fluorescein” value is on record?
**A.** -0.0143% (inactive)

**Q.** For CC(c1ccc(O)cc1)(c1ccc(O)cc1)c1ccc(O)cc1, which “fluorescence, % of fluorescein” value is on record?
**A.** -0.188% (inactive)

**Q.** With O=C1NCN(c2ccccc2)C12CCN(CCCOc1ccc(F)cc1)CC2 as the compound, how does the “fluorescence, % of fluorescein” value read?
**A.** 0.0389% [at 46 µM] (inactive)

**Q.** Which outcome does the source give for [CH3][Sn]([CH3])([Cl])[Cl] here?
**A.** inactive

**Q.** Which “fluorescence, % of fluorescein” value does the source give for CCOP(=S)(OCC)SCn1nnc2ccccc2c1=O here?
**A.** 0.0014% (inactive)

**Q.** With C/C=C/C=O as the compound, how does the “fluorescence, % of fluorescein” value read?
**A.** 0.0045% (inactive)

**Q.** With CC(C)(C)C(O)C(Oc1ccc(Cl)cc1)n1cncn1 (stereo not given) as the compound, how does the “fluorescence, % of fluorescein” value read?
**A.** -0.131% (inactive)

**Q.** For CC(Cl)C(C)Cl (stereo not given), which “fluorescence, % of fluorescein” value is on record?
**A.** 0.138% (inactive)
